Experimental data published in PubChem BioAssay AID504332 (National Center for Advancing Translational Sciences (NCATS), 2011).
Several values for one entry are separate records, joined by “and”; a condition that tells them apart may be missing. Identical values can stand only once. About 31,000 (8.9%) of roughly 350,000 compounds were called active. A call without a number means that no potency is given here. Not shown: some 15% with an inconclusive outcome. The full list was thinned out, with actives kept by preference. Unmarked numbers belong to inactive results. Calls come from the whole dose curve; as a rule, active = well fitted inhibition curve with a large enough effect; inconclusive = small, poorly fitted or top-dose-only effect; inactive = no such curve, though single readings can be large or run the other way.

biological target: Histone-lysine N-methyltransferase EHMT2 (Homo sapiens) (UniProt Q96KQ7); experiment: qHTS Assay for Inhibitors of Histone Lysine Methyltransferase G9a; settings: G9a H3K9 monomethylation, AlphaScreen, 2 h; series mostly up to 102 µM; note: nearly all actives have a fitted effect of over 75% in size
Excerpt: Methylated lysines, on the N-terminal tails of histone proteins serve as epigenetic markers to recruit factors that can then modify local chromatin structure to lead to functional consequences. G9a and other members of the SUV39 family of the SET domain-containing superfamily of histone lysine methyltransferases (HMT) have been identified to specifically methylate Lys9 of histone H3 (H3K9). G9a catalyzes the mono- and di-methylation of H3K9 in mammalian euchromatic regions, where the resulting H3K9me2 is indicative of transcriptional repression. […] The inhibition of G9a will result in transcriptional activation and work synergistically with DNA methyltransferase and histone deacetylase inhibitors, to kill cancer cells. This qHTS assay for identification of G9a inhibitors is a chemiluminescence based AlphaScreen (PerkinElmer). Methylation of biotinylated-histone peptide is measured through specific antibody-based detection, in conjunction with streptavidin-coated donor and anti-IgG antibody-coated acceptor beads. The method is particularly well suited for detection of inhibitors acting by the desired histone peptide competitive mechanism and is applicable to testing other HMTs. Although AlphaScreen has significant advantages with its utility in a variety of epigenetic target assays, the primary screening data provided in this deposition should be used with caution due to the prevalence of screening artifacts. An AlphaScreen counterscreen is highly recommended to be run against any putative actives to eliminate non specific artifacts. Alternatively, one can use other AlphaScreen assays in PubChem to filter out promiscuous hits. Quinn et al. A chemiluminescence-based method for identification of histone lysine methyltransferase inhibitors. Mol Biosyst 6(5): 782-8. 2010. PMID: 20567762 [2] Baell,Holloway. New substructure filters for removal of pan assay interference compounds (PAINS) from screening libraries and for their exclusion in bioassays. J Med Chem. 53(7):2719-40. 2010. PMID: 20131845 NIH Molecular Libraries Probe Production Network [MLPCN] NIH Chemical Genomics Center [NCGC] Structural Genomics Consortium (SGC) NIH Grant: 5U54 MH084681-02
To each well of a 1,536w plate, 2ul of HMT enzyme (final 20nM) were added, using a nanoliter dispenser. The G9a- and GLP-inhibitor BIX-01294 (CID: 25150857) are used as an intraplate control, with a 16-point titration in duplicate. A Kalypsys pin-tool transferred 23nl of library compound solution in DMSO to each well. Following a 15 min incubation of enzyme with compounds at room temperature, 1ul mixture of b-H3K9 peptide substrate (final 500nM) and SAM cofactor (final 20uM) were added. Reactions were allowed to proceed at room temperature for 2 hours. Methylated b-H3K9 peptide product was detected with 0.5 ug/mL rabbit polyclonal anti-monomethyl histone H3K9 antibody (Abcam Inc., Cambridge, MA) and 20 ug/mL each streptavidin-coated donor and anti-rabbit IgG acceptor AlphaScreen beads. Antibody and beads were added in a 1ul dispense, for a final volume of 4ul, and plates were incubated, protected from the light, for 10 min at room temperature. Microplates were then read on an EnVision multilabel plate reader using the 1,536 plate HTS AlphaScreen aperture (excitation time 80 ms, measurement time 240 ms).
Potency is the fitted concentration of half-maximal effect.

Histone-lysine N-methyltransferase EHMT2 (Homo sapiens), sequence (Q96KQ7 913-1193 limits assumed): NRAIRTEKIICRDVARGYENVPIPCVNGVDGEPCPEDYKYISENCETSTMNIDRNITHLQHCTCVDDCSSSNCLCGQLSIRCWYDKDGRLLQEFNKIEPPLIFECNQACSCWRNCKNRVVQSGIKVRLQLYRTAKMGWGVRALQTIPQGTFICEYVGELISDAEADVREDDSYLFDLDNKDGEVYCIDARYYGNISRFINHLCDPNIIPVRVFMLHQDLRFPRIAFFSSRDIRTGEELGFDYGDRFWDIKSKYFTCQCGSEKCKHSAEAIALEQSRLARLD

Row | SMILES | Potency | activity, negative = inhibition
1 | CC(C)C(N)C(=O)OCCOCn1cnc2c(=O)[nH]c(N)nc21 (centres undefined) | – | -19.5% [at 2.33 µM]
2 | O=[N+]([O-])c1cnc2ccc3ccccc3c2c1 | 50.1 µM (active) | –
3 | CCN1CCN(c2ccc([N+](=O)[O-])cc2C#N)CC1 | – | inactive
4 | O=C(CCNS(=O)(=O)c1ccccc1)Nc1ccc(Cl)cc1C(=O)c1ccccc1 | – | inactive
5 | CSc1nc2ccc(C)cc2c(=O)n1-c1cccnc1 | – | inactive
6 | CN(C)c1ccc(/C=C2\CC3C4CC=C5CC(O)CCC5(C)C4CCC3(C)C2=O)cc1 (centres undefined) | – | inactive
7 | CN(C)C(=O)Oc1cc(OC(=O)N(C)C)cc(C(O)CNC(C)(C)C)c1 (centres undefined) | – | inactive
8 | CN(C)[C@@H]1C(=O)C(C(N)=O)=C(O)[C@@]2(O)C(=O)C3=C(O)c4c(O)cccc4[C@@](C)(O)C3CC12 (some centres undefined) | 22.4 µM (active) | –
9 | Cc1ccc(-c2nc3ccccc3c(=O)n2-c2ccc(Br)cn2)cc1 | – | inactive
10 | CCCC(C)n1[nH]c(=O)c2c1NC(=O)CSC2c1ccc(OC)c(OC)c1 (centres undefined) | – | 16.5% [at 59 µM]
11 | Fc1cccc(F)c1CN1CCN(Cc2c(F)cccc2F)CC1 | – | inactive
12 | c1ccc(CCNC2CCCCCC2)cc1 | 7.08 µM (active) | –
13 | CC12CN3CC(C)(CN(C1)C3c1cccs1)C2 (centres undefined) | – | inactive
14 | O=C(c1cc(-c2ccncc2)nc2ccccc12)N1CCC2(CC1)OCCO2 | – | inactive
15 | CC(=O)Cc1ccc(OC(C)C)cc1 | – | inactive
16 | C[C@H]1CC[C@@]2(NC1)O[C@@H]1C[C@H]3[C@@H]4CC=C5C[C@@H](O)CC[C@]5(C)[C@@H]4CC[C@]3(C)[C@@H]1[C@@H]2C | – | 18.8% [at 21.5 µM]
17 | O=[N+]([O-])c1ccc(C2C3C(c4ccccc4)=NC4(CCCCC4)N32)cc1 (centres undefined) | – | inactive
18 | CC(=O)NC(=O)NC(C)Cc1ccccc1 (centres undefined) | – | inactive
19 | c1ccc(CCCCN2CCC(c3ccccc3)CC2)cc1 | – | inactive
20 | CC(Cc1cccs1)NCc1ccc(Cl)cc1 (centres undefined) | – | inactive

Row | SMILES | Potency | activity, negative = inhibition
21 | COc1ccc(C(=O)C2CCCN(Cc3ccc(C)s3)C2)cc1OC (centres undefined) | – | inactive
22 | CN1CCN(/N=C/c2c[nH]c3ccccc23)CC1 | – | inactive
23 | Cc1noc(C)c1CSc1nc2cc(S(=O)(=O)N3CCOCC3)ccc2o1 | 3.16 µM (active) | –
24 | O=C(Nc1ccc(Cl)cc1C(=O)c1ccccc1)c1cc(Cl)cc(Cl)c1 | – | inactive
25 | CCCC[N+]1(C)C2CC(OC(=O)C(CO)c3ccccc3)CC1C1OC12 (centres undefined) | – | inactive
26 | CCCCCn1c(=O)c(C(=O)NCc2ccccn2)c(O)c2ccccc21 | – | inactive
27 | CCOC(=O)c1c(-c2ccccc2)oc2ccc(OC(=O)N(C)C)cc12 | – | 6.28% [at 12.7 µM]
28 | O=c1c2ccccc2nc(-c2ccco2)n1-c1ccc(Br)cn1 | – | inactive
29 | C[C@]12CC[C@H](O)C[C@H]1CC[C@@H]1C2CC[C@]2(C)[C@@H](C3=CC(=O)OC3)[C@@H](O)C[C@]12O (some centres undefined) | – | -8.99% [at 2.33 µM]
30 | CC(c1ccccc1)(c1ccccc1)c1ccncc1 | – | inactive
31 | CCOC(=O)C1CCN(Cc2coc3ccc(Cl)cc3c2=O)CC1 | 3.16 µM (active) | –
32 | COc1cccc(N2C(=O)NC(=O)/C(=C\c3cn(C)c4ccccc34)C2=O)c1 | – | inactive
33 | CCC(=NCCc1ccccc1)c1c(O)n(C2CCCCC2)c(=O)[nH]c1=O | – | inactive
34 | CCCCCCCCCCCCn1ccc(=N)cc1 | – | inactive
35 | CC(Cc1ccccc1)NC=O (centres undefined) | – | 2.33% [at 12.7 µM]
36 | O=S(=O)(Nc1ccc2[nH]ncc2c1)c1ccccc1Cl | 22.4 µM (active) | –
37 | COC(=O)CN1C(=O)C2(C(C(=O)OC)=C(N)Oc3ccccc32)C2=C1CC(C)(C)CC2=O (centres undefined) | – | inactive
38 | O=C(NCC(c1cccnc1)N1CCN(c2ccccc2)CC1)Oc1ccccc1 (centres undefined) | – | inactive
39 | COc1cccc(-c2nc3ccc(N4CCN(C)CC4)cc3[nH]2)c1 | 44.7 µM (active) | –
40 | O=C1NC(=O)N(c2ccccc2)C(=O)/C1=C/c1ccc([N+](=O)[O-])s1 | 8.91 µM (active) | –

Row | SMILES | Potency | activity, negative = inhibition
41 | COc1ccc(C2CC(c3cccs3)=NN2c2nc(C)c(C(C)=O)s2)cc1OC (centres undefined) | – | inactive
42 | CCOP(=S)(OCC)SCOC(=O)NCC(=O)OC | – | inactive
43 | COc1ccc(-c2nn(CCC#N)cc2C(=O)Nc2ccc(C(C)=O)cc2)cc1 | – | inactive
44 | Cc1cccc(-n2c(O)c(C=NC34CN5CN(CN(C5)C3)C4)c(=O)[nH]c2=O)c1 | 50.1 µM (active) | –
45 | CCN1C(=O)C(=Cc2c(C)n(CC(=O)NCC3CCCO3)c3ccccc23)C(=O)N(CC)C1=S (centres undefined) | 39.8 µM (active) | –
46 | CNCC[C@H](Oc1ccc(C(F)(F)F)cc1)c1ccccc1 | – | 4.7% [at 21.5 µM] and 32.2% [at 12.7 µM]
47 | COc1ccc(-n2c(-c3ccccc3)nc3ccccc3c2=O)cc1 | – | inactive
48 | O=c1[nH]c(=O)n(CCc2ccccc2)c(O)c1/C=N/N1CCOCC1 | – | inactive
49 | CC[N+]1(C)CCCC(OC(=O)C(O)(c2ccccc2)c2ccccc2)C1 (centres undefined) | – | inactive
50 | OC1/C(=C/c2ccc(C(F)(F)F)cc2)N2CCC1CC2 (centres undefined) | – | inactive
51 | C[C@]12CC[C@H](O)C[C@@H]1CC[C@H]1[C@H]2CC[C@]2(C)C(=O)CC[C@@H]12 | – | 13.5% [at 21.5 µM] and 22.6% [at 21.5 µM] and 16.7% [at 21.5 µM]
52 | O=C(CCCn1c(=O)[nH]c2cc(Cl)ccc2c1=O)N1CCC2(CC1)OCCO2 | – | inactive
53 | COC(=O)C1=C(c2ccc(-c3ccccc3)c(F)c2)C[C@@H]2CC[C@H]1N2C(=O)NCc1ccc(F)cc1 | – | 12.5% [at 0.501 µM]
54 | Nc1ccc([N+](=O)[O-])cc1 | – | 6.3% [at 0.501 µM]
55 | CN(c1ccccc1)c1ccc([N+](=O)[O-])c2nonc12 | 15.8 µM (active) | –
56 | CNP1(NC)=Nc2nn(-c3ccccc3)c(N)c2C(c2ccccc2)=N1 | – | inactive
57 | CN(C)C(=O)Oc1ccc2c(c1)O/C(=C\c1ccccc1)C2=O | – | inactive
58 | COc1ccc(CN2CCN(c3ccccc3F)CC2)c(OC)c1 | 11.2 µM (active) | –
59 | CCCCCCN=C(CC)c1c(O)n(CCCC)c(=O)[nH]c1=O | – | -24.6% [at 12.7 µM]
